Screening results as filed in PubChem BioAssay.
Rows were chosen to be rich in hits. Some 7.4% of all compounds tested hit in one or more screens of this group.
SMN2 splice up: SMN2 splice variant enhancement. HEK293 SMN2-luciferase splicing reporter, luminescence, 30-36 h. hit rate 2.8% among 210,000. AID 1458. Potency, µM (doses to about 46.1 µM), usual class: activators; note: nearly all actives have a fitted effect of over 55% in size
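HEK293 cells carry an SMN2 […]–luciferase reporter in which exon 7 inclusion puts luciferase in frame. Cells were plated 10-12 h before compound addition, then incubated 30-36 h at 37C. ONE-Glo luminescence was read; sodium butyrate at 4.5 mM final served as control.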
NPC1 prom act: NPC1 promoter activation; Huh7 NPC1 promoter luciferase reporter, 24 h; Potency, µM (doses to about 9.22 µM), most hits filed as activators; hit rate 2.4% among 320,000; AID 485313; note: nearly all actives have a fitted effect of over 60% in size
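Huh7 cells stably carrying NPC1 promoter–luciferase, plated in Opti-MEM with 10% FBS for 2 h, were exposed to compound in DMSO for 24 h at 37 °C; luciferase reagent was added for 10 min and luminescence read.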
ELG1 genotox: inducers of genotoxicity in HEK293T ELG1-luciferase cells. hit rate 1.3% among 330,000. AID 504466. Potency, µM (highest dose often 46 µM), most hits filed as activators. HEK293T ELG1-luciferase reporter, luminescence, 16 h; note: nearly all actives have a fitted effect of over 60% in size
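Step 1: seed 2,000 HEK293T ELG1-luciferase cells per well. Step 2: add compound or DMSO, incubate 16 hr at 37 °C. Step 3: ONE-Glo, 30 min at room temperature, read luminescence.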
FLuc counter: firefly luciferase modulation, counter-screen for miR-21 project; P08659; purified FLuc, Km substrates, luminescence inhibition; Potency, µM (highest dose often 57.5 µM), hits mostly inhibitors; hit rate 6.9% among 360,000; AID 588342; note: nearly all actives have a fitted effect of over 55% in size
Target sequence (P08659 whole entry, looked up): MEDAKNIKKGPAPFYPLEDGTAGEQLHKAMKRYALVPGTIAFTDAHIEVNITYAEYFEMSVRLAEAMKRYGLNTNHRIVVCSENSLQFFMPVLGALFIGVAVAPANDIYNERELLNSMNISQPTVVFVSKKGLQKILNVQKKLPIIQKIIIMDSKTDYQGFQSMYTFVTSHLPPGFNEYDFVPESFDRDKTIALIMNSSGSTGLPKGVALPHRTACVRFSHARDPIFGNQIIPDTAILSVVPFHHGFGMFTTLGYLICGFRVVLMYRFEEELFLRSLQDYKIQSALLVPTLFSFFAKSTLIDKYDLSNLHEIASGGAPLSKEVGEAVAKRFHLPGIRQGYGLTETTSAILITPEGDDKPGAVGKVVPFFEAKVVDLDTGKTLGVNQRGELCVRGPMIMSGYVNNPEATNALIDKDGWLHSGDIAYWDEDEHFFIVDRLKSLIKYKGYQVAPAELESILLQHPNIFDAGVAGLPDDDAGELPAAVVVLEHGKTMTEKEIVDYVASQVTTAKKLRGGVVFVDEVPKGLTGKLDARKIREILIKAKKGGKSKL
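Purified P. pyralis luciferase (10nM final) with 10uM D-luciferin and 10uM ATP (Km levels) in 50mM Tris acetate pH 7.5, 10mM Mg acetate, 0.01% Tween-20, 0.05% BSA; qHTS 6-point titration, ~60 µM downward; luminescence read.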
Rab9 promoter act: activates the Rab9 promoter; Huh7 Rab9 promoter-luciferase reporter, luminescence, 24 h; Potency, µM (doses to about 9.22 µM), hits mostly activators; hit rate 2.8% among 320,000; note: nearly all actives have a fitted effect of over 60% in size
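Cell-based reporter: Huh7 stable for Rab9 promoter-driven luciferase, plated in reduced-serum medium with 10% FBS at 1500 cells/well, compound-treated 24 h at 37 °C, luminescence read after 10 min reagent.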
Luc counter: Kinase-Glo luciferase inhibition (counter-screen). Q27757. Kinase-Glo luciferase, ATP luminescence, 8 min. Potency, µM (titrated, usually from 38.3 µM), hits mostly inhibitors. hit rate 0.28% among 200,000. AID 1379; note: nearly all actives have a fitted effect of over 60% in size
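Luminescence was the read-out, taken after 8-minute incubation at ambient temperature. Luciferase turned over luciferin with 10 uM ATP in imidazole pH 7.2 buffer containing KCl, MgCl2, Tween 20 and BSA.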
Each line names hits and unclear results; the compound was inactive in the other large screens; ! = not confirmed by another sample. Calls come from the whole dose curve; as a rule, active = well fitted curve in the direction sought with a large enough effect; inconclusive = small, poorly fitted or top-dose-only effect, or another doubt; inactive = no such curve, though single readings can be large; an effect the other way counts as inactive or inconclusive.

CC1CCCCN1C(=O)CSc1nc2ccccc2nc1Cc1ccccc1 (stereo not given)	none (no result: SMN2 splice up, NPC1 prom act, ELG1 genotox, Rab9 promoter act, Luc counter)
Cc1c(C(=O)Nc2ccccc2F)sc2nc3n(c(=O)c12)CCC3	NPC1 prom act 2.82µM, ELG1 genotox inconclusive, FLuc counter 19µM!, Rab9 promoter act 2.51µM (no result: SMN2 splice up, Luc counter)
COc1ccc(CNC(=O)c2ccc(Cn3c(=O)c4cccn4c4cccnc43)cc2)cc1OC	none (no result: SMN2 splice up, NPC1 prom act, ELG1 genotox, Rab9 promoter act, Luc counter)
COc1ccc(C(=O)CC2(O)C(=O)N(Cc3ccccc3)c3ccc(Br)cc32)cc1 (stereo not given)	none (no result: NPC1 prom act, ELG1 genotox, Rab9 promoter act, Luc counter)
CC(=O)Nc1ccc(-c2cc(C(=O)O)c3cc4ccccc4cc3n2)cc1	none (no result: NPC1 prom act, ELG1 genotox, FLuc counter, Rab9 promoter act)
CCC(=O)n1nc(-c2ccco2)nc1SCc1ccccc1	SMN2 splice up inconclusive, ELG1 genotox inconclusive, FLuc counter 15µM
COCCNC(=O)c1ccc(Cc2nc3ccccc3[nH]2)cc1	none (no result: SMN2 splice up, NPC1 prom act, ELG1 genotox, FLuc counter, Rab9 promoter act)
CC(=O)Nc1nonc1-c1nnc(SCc2ccc(F)cc2)n1C	none (no result: SMN2 splice up, NPC1 prom act, ELG1 genotox, Rab9 promoter act, Luc counter)
O=C(N/N=C/c1ccc2c(c1)OCO2)c1ccc2c(c1)OCO2	NPC1 prom act 2.2µM, FLuc counter inconclusive, Rab9 promoter act 2.5µM (no result: SMN2 splice up, Luc counter)
CCNc1nc(N)nc(Oc2ccc(OCC(=O)OC)nn2)n1	none (no result: NPC1 prom act, ELG1 genotox, Rab9 promoter act, Luc counter)
COc1ccc(NC(=O)CN2C(=O)CC(c3ccc(C)c(C)c3)=Nc3ccccc32)cc1OC	FLuc counter 13.5µM (no result: SMN2 splice up, NPC1 prom act, ELG1 genotox, Rab9 promoter act, Luc counter)
Cc1nnc(N/N=C/c2cccc(C(F)(F)F)c2)n1N	none (no result: SMN2 splice up, Luc counter)
CCCC(=O)Nc1ccc(-c2csc(N/N=C\c3ccncc3)n2)cc1	NPC1 prom act inconclusive, FLuc counter 3µM, Rab9 promoter act inconclusive (no result: SMN2 splice up, Luc counter)
CCC(C)(C)c1ccc(OCC(=O)Nc2ccncc2)cc1	FLuc counter 7.57µM (no result: SMN2 splice up, Luc counter)
C=CCN1C=CC(=C/C=C(/C#N)C(=O)OCC)C=C1	SMN2 splice up 1.4µM, NPC1 prom act 2.5µM, ELG1 genotox 7.3µM, FLuc counter 2.4µM, Rab9 promoter act 2µM
Cc1cc(C)c(C(=O)COC(=O)c2cccnc2Cl)c(C)c1	FLuc counter 16.9µM
c1ccc(-c2csc(N3CCN(c4ccccn4)CC3)n2)cc1	NPC1 prom act inconclusive, FLuc counter 10.7µM, Rab9 promoter act inconclusive
Cc1cccc(Oc2ccc(NC(=O)c3ccccc3C(=O)O)cc2)c1C	FLuc counter 19µM
Cc1nn(-c2ccccc2)c2sc(C(=O)Nc3cccc(Cl)c3)cc12	none (no result: NPC1 prom act, ELG1 genotox, Rab9 promoter act, Luc counter)
COc1cc(-c2nnc(COc3ccc(Cl)cc3C)o2)cc(OC)c1OC	none
Cc1ccc(NC(=O)c2cc(N(C)C)ccc2[P+](=O)O)cc1	ELG1 genotox inconclusive, FLuc counter 19µM
Cc1ccc(-c2nn(Cc3ccccc3)cc2C(=O)N2CCN(c3ccccn3)CC2)cc1	none (no result: SMN2 splice up, Luc counter)
COc1ccc(/C=C2\Oc3cc(OCC(=O)N4CCC(C(=O)O)CC4)ccc3C2=O)c(OC)c1OC	FLuc counter inconclusive (no result: SMN2 splice up, Luc counter)
O=C(NCCCn1ccnc1)c1cc(-c2ccncc2)nc2ccccc12	none
COC(=O)Cc1ccc(NC(=S)N2CCCC(CO)C2)cc1 (stereo not given)	NPC1 prom act inconclusive, ELG1 genotox inconclusive, FLuc counter 0.85µM, Rab9 promoter act inconclusive (no result: SMN2 splice up, Luc counter)
O=C(CCS(=O)(=O)c1cccs1)NC1CCCCCC1	NPC1 prom act 2.82µM, ELG1 genotox inconclusive, FLuc counter 16.9µM, Rab9 promoter act 3.55µM
COc1cc(C(CC(=O)Nc2ccc(Br)cn2)N2Cc3ccccc3C2=O)cc(OC)c1OC (stereo not given)	none (no result: SMN2 splice up, NPC1 prom act, ELG1 genotox, Rab9 promoter act, Luc counter)
Cc1ccnc(NC(=O)CCCNC(=O)c2ccc(Cl)cc2)c1	NPC1 prom act inconclusive, ELG1 genotox inconclusive, FLuc counter 17µM, Rab9 promoter act inconclusive (no result: SMN2 splice up, Luc counter)
CCOC(=O)C1CCCN(S(=O)(=O)c2ccc3[nH]c(=O)ccc3c2)C1 (stereo not given)	none (no result: SMN2 splice up, NPC1 prom act, ELG1 genotox, Rab9 promoter act, Luc counter)
COc1cccc(/C=N/Nc2snc(SC)c2C#N)c1	NPC1 prom act inconclusive, FLuc counter 4.8µM
N/C(=N\OC(=O)CSc1ccccc1)c1ccc([N+](=O)[O-])cc1	SMN2 splice up inconclusive, ELG1 genotox inconclusive, FLuc counter 19µM
C/C(=N\OC(=O)c1ccccc1F)c1nccs1	FLuc counter 1.35µM
COC(=O)CSc1nnc(-c2ccc(OC)cc2OC)o1	FLuc counter 21µM
